Here are results for six sequences from the supplement of paper PMC6555819.

Experiment in all cases: PBM binding z-score (relative to random genomic background probes); higher = stronger binding; sequences stand for … in GC…GCGATTGACAGCGTAGAATGAAGG
For test [1], the system named is FXR:RXRa (NR concentration 270 nM, RXRa partner concentration 90 nM). In outline: (§1)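 Regression normalization was applied to scanned fluorescence from custom Agilent 4×180K protein-binding microarrays. Before scanning, arrays were incubated 1 h with ligand-free nuclear receptor dimers, and binding was detected with antibodies against each partner (one per run). Binding z-scores use the random background probes as reference.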

In test [2] the test system is LXRa:RXRa (NR concentration 270 nM, RXRa partner concentration 90 nM). In outline:
as §1

For test [3], the system named is LXRa homodimer (NR concentration 270 nM). In outline: as §1
Test [4] relates to LXRb:RXRa (NR concentration 270 nM, RXRa partner concentration 90 nM). The method, boiled down: as §1
The subject of test [5] is LXRb homodimer (NR concentration 270 nM). In outline:
as §1

Test [6] concerns PPARa:RXRa (NR concentration 270 nM, RXRa partner concentration 90 nM). The method, boiled down:
as §1

Test [7] concerns PPARg:RXRa (NR concentration 180 nM, RXRa partner concentration 90 nM). In outline:
as §1

Test [8] concerns PPARg:RXRa 270nM:90nM, anti-RXR (NR concentration 270 nM, RXRa partner concentration 90 nM). In outline:
as §1

For test [9], the system named is PPARg:RXRa 30nM:10nM, anti-RXR (NR concentration 30 nM, RXRa partner concentration 10 nM). In outline: as §1
For test [10], the system named is PPARg:RXRa 90nM:30nM, anti-RXR (NR concentration 90 nM, RXRa partner concentration 30 nM). The method, boiled down:
as §1

Test [11] relates to PPARg:RXRa DBDmut IVT, anti-RXR (DBD mutation: RXRa K156A/R161A, NR concentration 270 nM, RXRa partner concentration 90 nM). In outline: as §1
Test [12] has as its system PPARg:RXRa IVT, anti-PPARg (NR concentration 270 nM, RXRa partner concentration 90 nM). The method, boiled down: as §1
Test [13] relates to PPARg DBDmut:RXRa IVT, anti-PPARg (DBD mutation: PPARg1 K132A/R137A, NR concentration 270 nM, RXRa partner concentration 90 nM). In outline:
as §1

Test [14] relates to PPARg DBDmut IVT, anti-PPARg (DBD mutation: PPARg1 K132A/R137A, NR concentration 270 nM). In outline:
as §1

Test [15] deals with PPARg homodimer (NR concentration 180 nM). The method, boiled down:
as §1

The test system of test [16] is PXR:RXRa (NR concentration 270 nM, RXRa partner concentration 90 nM). In outline: as §1
Test [17] concerns PXR homodimer (NR concentration 270 nM). In outline: as §1
The subject of test [18] is RARa:RXR (NR concentration 270 nM, RXRa partner concentration 90 nM). In outline:
as §1

The subject of test [19] is RARa homodimer (NR concentration 270 nM). The method, boiled down:
as §1

In test [20] the test system is RARb:RXRa (NR concentration 270 nM, RXRa partner concentration 90 nM). In outline: as §1

Regarding TAGCCTAGGTCAATGGGCCAGTATAGTACGCATC, the PBM binding z-score in test [1] is 3.09; in test [2] it was 2.16; in [3], -0.016; in test [4], 1.51; in test [5] it was -0.146; in test [6], 3.27. For the same sequence, the PBM binding z-score in test [7] is 2.95; in test [8], 2.83; in [9], 0.834; in [10] it was 1.67; in test [11], 1.98; in test [12] it was 3.19. Also, the PBM binding z-score in test [13] is -0.338; in test [14] it was -0.429; in [15], 0.9; in test [16] it was 0.686; in test [17], -0.285; in test [18], 1.56. For the same sequence, the PBM binding z-score came to 0.0956 in test [19] and 3.67 in test [20].
With CAAACTAGATCAAGGTCAAAGTCGGTTTGTGCCA, the PBM binding z-score in [1] was 4.53; in [2] it was 4.46; in test [3], 3.64; in [4] it was 3.65; in test [5], 0.973; in test [6], 4.54. Moreover, the PBM binding z-score is 3.63 in [7]; 3.99 in test [8]; 1.31 in [9]; 2.91 in test [10]; 3.37 in test [11]; 3.93 in test [12]. In addition, the PBM binding z-score is 1.86 in [13]; -0.496 in [14]; 1.73 in test [15]; 4.01 in test [16]; 1.98 in test [17]; 3.96 in test [18]. For the same sequence, the PBM binding z-score turned out to be 0.755 in test [19] and 3.92 in test [20].
On to CCTAGCATGCCAATCTGGGTCACTCAAGGCTTGA, for which the PBM binding z-score in [1] was 0.636; in [2] it was 1.12; in test [3], -0.371; in test [4], 0.998; in test [5], -0.652; in test [6], 3.3. Moreover, the PBM binding z-score in test [7] was 2.23; in [8], 2.25; in [9], -0.035; in [10] it was 1.26; in [11], 3.67; in test [12], 4.84. Besides, the PBM binding z-score is 0.133 in [13]; -0.458 in [14]; 0.737 in test [15]; 0.913 in test [16]; -0.249 in test [17]; 1.65 in test [18]. Moreover, the PBM binding z-score in test [19] is -0.219; in test [20], 1.16.
For the sequence ATCTCTAGGTAAAGGTAGTTCAGTGAATGCAAAT, the PBM binding z-score in test [1] is 0.462; in test [2], 2.47; in test [3], 0.775; in test [4] it was 0.88; in test [5], 0.769; in test [6], 1.08. Also, the PBM binding z-score in test [7] stood at 0.966; in test [8], 2.17; in test [9] it was 0.811; in [10], 1.4; in test [11], 2.73; in [12], 2.3. Also, the PBM binding z-score was 0.954 in test [13]; 1.19 in [14]; 1.25 in test [15]; 1.15 in [16]; 0.822 in [17]; 0.523 in test [18]. Besides, the PBM binding z-score in [19] was 1.7; in test [20], 0.628.
Consider AGAATGTGGTTATTAAGATCAGGGAATTGCGGTC, for which the PBM binding z-score in test [1] is 0.0647; in test [2] it was -0.0146; in [3] it was 0.00993; in test [4], -0.0352; in test [5] it was 0.111; in test [6], -0.0476. The PBM binding z-score is 0.144 in test [7]; 0.078 in [8]; -0.037 in [9]; 0.417 in [10]; 0.321 in test [11]; 0.232 in test [12]. The PBM binding z-score is 0.301 in [13]; 1.09 in test [14]; 1.35 in [15]; -0.0244 in test [16]; 0.763 in test [17]; 0.105 in test [18]. Also, the PBM binding z-score in test [19] stood at 1.37; in test [20], 0.11.
For TCATATAGGTAAAGGTGAGAGTCGAACGATATGA, the PBM binding z-score in test [1] is 0.752; in [2], 0.731; in [3], -0.322; in [4], 1.01; in [5] it was -0.291; in test [6] it was 2.5. The PBM binding z-score came out at 3.11 in test [7]; 4.06 in test [8]; 4.06 in test [9]; 3.83 in test [10]; 4.15 in [11]; 4 in test [12]. Moreover, the PBM binding z-score in test [13] worked out at 1.24; in test [14], 1.62; in [15], 0.906; in test [16], 0.649; in test [17], 0.0264; in [18], 1.29. The PBM binding z-score was determined as 0.387 in [19] and 1.69 in test [20].
